For orientation: inhibition means the change of the read-out against control, counted positive when it falls.

The text below walks through data of ChEMBL document CHEMBL1961873, “Compounds: GSK PKIS; Assays: Nanosyn kinase panel” (2012).

Structures are written as SMILES.

Assay [1] concerns the target Tyrosine-protein kinase Fyn (Homo sapiens) (UniProt P06241). The following applies: at 1 µM.
Assay [2] concerns the target Tyrosine-protein kinase HCK (Homo sapiens) (UniProt P08631). The conditions noted are these: at 0.1 µM.
Assay [3] has the same target. The following applies: at 1 µM.
Assay [4] deals with Insulin-like growth factor 1 receptor (Homo sapiens) (UniProt P08069). The following applies: at 0.1 µM.
Assay [5] has the same target. The following applies: at 1 µM.
Assay [6] has as its target Insulin receptor (Homo sapiens) (UniProt P06213). The conditions noted are these: at 0.1 µM.
For assay [7] the target is unchanged. The conditions noted are these: at 1 µM.
In assay [8] the target is Insulin receptor-related protein (Homo sapiens) (UniProt P14616). The conditions noted are these: at 0.1 µM.
Assay [9] has the same target. The conditions noted are these: at 1 µM.
Assay [10] deals with T1, Tyrosine-protein kinase ITK/TSK (Homo sapiens) (UniProt Q08881).
T1 sequence (whole entry): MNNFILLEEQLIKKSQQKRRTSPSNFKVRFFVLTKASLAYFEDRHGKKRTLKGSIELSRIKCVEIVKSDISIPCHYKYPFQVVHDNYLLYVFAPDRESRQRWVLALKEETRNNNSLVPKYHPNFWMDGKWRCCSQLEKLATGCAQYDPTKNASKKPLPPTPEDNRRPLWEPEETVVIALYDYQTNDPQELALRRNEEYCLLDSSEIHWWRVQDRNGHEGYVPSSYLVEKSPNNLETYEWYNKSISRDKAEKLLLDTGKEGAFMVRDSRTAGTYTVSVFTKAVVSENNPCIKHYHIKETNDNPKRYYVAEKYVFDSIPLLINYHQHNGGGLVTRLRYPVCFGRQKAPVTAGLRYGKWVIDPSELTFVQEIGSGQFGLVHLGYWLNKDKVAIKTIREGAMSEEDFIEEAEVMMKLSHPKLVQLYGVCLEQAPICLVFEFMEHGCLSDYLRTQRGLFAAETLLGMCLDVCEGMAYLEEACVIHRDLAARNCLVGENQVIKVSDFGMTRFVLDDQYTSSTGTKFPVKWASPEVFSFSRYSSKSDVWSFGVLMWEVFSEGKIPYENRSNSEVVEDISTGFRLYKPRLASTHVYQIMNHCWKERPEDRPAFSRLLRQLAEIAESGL
The conditions noted are these: at 0.1 µM.

The target of assay [11] is T1, Tyrosine-protein kinase ITK/TSK (Homo sapiens). The following applies: at 1 µM.
Assay [12] concerns the target Tyrosine-protein kinase JAK1 (Homo sapiens) (UniProt P23458). The following applies: at 0.1 µM.
Assay [13] has the same target. The following applies: at 1 µM.
In assay [14] the target is Tyrosine-protein kinase JAK2 (Homo sapiens) (UniProt O60674). The following applies: at 0.1 µM.
The target is the same in assay [15]. The following applies: at 1 µM.
The target in assay [16] is T2, Tyrosine-protein kinase JAK3 (Homo sapiens) (UniProt P52333).
T2 sequence (whole entry): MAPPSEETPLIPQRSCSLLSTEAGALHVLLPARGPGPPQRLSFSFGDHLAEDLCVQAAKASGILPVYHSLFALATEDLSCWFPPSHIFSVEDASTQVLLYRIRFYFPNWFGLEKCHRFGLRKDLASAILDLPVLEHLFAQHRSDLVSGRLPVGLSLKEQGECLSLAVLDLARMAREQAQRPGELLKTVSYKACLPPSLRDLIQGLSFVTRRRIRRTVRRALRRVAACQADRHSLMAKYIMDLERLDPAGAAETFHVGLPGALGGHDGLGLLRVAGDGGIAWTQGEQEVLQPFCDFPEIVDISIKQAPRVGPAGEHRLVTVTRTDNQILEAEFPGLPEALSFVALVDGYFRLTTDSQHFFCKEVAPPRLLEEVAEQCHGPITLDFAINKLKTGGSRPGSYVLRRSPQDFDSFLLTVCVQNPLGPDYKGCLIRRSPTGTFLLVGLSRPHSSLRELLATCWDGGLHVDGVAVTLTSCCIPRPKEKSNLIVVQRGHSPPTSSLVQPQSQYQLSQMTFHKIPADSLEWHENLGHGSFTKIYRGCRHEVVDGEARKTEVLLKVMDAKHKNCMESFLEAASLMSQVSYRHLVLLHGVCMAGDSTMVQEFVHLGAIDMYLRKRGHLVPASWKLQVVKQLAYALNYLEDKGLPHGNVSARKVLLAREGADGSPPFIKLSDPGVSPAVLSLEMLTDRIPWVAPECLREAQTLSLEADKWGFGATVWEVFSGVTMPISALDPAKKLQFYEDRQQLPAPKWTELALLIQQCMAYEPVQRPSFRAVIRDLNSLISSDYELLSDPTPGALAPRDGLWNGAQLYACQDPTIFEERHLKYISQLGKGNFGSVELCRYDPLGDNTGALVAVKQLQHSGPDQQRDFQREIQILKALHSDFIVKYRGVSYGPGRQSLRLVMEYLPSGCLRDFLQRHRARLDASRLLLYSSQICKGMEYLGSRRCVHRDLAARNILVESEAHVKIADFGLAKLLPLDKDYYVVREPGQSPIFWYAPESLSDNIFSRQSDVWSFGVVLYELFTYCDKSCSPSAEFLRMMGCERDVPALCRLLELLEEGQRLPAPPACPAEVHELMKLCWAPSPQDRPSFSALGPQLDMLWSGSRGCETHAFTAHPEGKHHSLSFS
The following applies: at 0.1 µM.

Assay [17] has as its target T2, Tyrosine-protein kinase JAK3 (Homo sapiens). The conditions noted are these: at 1 µM.
Assay [18] concerns the target Vascular endothelial growth factor receptor 2 (Homo sapiens) (UniProt P35968). The following applies: at 0.1 µM.
The target is the same in assay [19]. The conditions noted are these: at 1 µM.
For assay [20], the target named is Mast/stem cell growth factor receptor Kit (Homo sapiens) (UniProt P10721). The following applies: at 0.1 µM.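 Also: values are mean inhibition of KIT, from the GSK PKIS dataset.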
Chain of Mast/stem cell growth factor receptor Kit (Homo sapiens) (P10721 whole entry): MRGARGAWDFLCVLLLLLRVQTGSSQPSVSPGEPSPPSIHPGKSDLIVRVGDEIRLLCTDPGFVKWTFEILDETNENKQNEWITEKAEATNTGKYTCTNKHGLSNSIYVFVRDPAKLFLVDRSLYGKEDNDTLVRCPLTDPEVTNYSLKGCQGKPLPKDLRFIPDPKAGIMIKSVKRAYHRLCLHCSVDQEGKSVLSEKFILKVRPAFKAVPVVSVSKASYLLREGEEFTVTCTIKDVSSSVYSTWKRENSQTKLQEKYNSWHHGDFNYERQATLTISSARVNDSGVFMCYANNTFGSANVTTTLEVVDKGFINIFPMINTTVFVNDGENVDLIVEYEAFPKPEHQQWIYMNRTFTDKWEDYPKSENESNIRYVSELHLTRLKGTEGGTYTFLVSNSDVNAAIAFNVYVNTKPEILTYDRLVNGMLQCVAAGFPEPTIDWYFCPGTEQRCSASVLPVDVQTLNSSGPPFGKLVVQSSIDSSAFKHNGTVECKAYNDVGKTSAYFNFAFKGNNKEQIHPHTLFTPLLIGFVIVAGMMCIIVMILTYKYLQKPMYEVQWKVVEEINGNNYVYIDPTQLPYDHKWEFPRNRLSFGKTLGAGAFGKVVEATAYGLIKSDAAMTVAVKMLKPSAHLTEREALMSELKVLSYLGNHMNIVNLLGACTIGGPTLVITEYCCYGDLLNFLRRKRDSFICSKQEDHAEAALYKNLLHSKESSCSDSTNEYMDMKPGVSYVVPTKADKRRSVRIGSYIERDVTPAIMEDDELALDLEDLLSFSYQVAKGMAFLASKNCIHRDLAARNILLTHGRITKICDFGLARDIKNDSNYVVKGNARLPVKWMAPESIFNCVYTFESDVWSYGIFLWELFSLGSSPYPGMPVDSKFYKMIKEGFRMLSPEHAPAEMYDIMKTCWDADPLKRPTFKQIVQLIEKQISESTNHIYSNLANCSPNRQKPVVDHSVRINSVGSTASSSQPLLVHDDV

Chain of Tyrosine-protein kinase HCK (Homo sapiens) (P08631 2-526 limits assumed): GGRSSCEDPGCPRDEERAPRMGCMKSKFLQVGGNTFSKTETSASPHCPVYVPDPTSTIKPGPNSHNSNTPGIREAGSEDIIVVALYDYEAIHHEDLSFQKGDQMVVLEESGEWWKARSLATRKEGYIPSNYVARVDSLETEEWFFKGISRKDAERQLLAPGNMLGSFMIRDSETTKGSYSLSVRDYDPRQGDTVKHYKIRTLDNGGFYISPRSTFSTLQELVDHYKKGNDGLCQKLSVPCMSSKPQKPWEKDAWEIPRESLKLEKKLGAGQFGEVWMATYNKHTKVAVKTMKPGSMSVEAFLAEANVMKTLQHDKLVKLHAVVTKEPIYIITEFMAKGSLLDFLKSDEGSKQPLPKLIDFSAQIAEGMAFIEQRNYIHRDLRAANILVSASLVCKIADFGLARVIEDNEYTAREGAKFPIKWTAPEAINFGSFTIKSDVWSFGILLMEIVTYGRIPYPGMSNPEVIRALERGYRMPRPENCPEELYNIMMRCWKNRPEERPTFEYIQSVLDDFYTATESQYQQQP
Chain of Insulin-like growth factor 1 receptor (Homo sapiens) (P08069 31-736 limits assumed): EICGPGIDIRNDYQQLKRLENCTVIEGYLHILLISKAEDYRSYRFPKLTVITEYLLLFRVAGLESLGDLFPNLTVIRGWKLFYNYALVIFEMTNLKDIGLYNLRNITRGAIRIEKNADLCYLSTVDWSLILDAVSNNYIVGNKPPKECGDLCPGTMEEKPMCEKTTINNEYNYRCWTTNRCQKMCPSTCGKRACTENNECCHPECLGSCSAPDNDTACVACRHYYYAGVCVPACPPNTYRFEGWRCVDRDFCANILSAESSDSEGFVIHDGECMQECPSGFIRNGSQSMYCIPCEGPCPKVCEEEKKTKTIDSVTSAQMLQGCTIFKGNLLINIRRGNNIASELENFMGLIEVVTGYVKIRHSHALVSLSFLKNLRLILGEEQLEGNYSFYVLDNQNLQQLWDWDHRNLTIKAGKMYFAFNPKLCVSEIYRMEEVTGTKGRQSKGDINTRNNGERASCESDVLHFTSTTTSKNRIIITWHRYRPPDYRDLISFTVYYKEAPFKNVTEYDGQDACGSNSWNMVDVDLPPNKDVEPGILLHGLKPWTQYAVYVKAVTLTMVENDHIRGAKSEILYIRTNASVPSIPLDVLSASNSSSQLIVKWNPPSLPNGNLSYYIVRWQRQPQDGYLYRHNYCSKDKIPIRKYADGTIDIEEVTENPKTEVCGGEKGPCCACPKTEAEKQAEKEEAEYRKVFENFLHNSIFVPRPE
Chain of Insulin-like growth factor 1 receptor (Homo sapiens) (P08069 741-1367 limits assumed): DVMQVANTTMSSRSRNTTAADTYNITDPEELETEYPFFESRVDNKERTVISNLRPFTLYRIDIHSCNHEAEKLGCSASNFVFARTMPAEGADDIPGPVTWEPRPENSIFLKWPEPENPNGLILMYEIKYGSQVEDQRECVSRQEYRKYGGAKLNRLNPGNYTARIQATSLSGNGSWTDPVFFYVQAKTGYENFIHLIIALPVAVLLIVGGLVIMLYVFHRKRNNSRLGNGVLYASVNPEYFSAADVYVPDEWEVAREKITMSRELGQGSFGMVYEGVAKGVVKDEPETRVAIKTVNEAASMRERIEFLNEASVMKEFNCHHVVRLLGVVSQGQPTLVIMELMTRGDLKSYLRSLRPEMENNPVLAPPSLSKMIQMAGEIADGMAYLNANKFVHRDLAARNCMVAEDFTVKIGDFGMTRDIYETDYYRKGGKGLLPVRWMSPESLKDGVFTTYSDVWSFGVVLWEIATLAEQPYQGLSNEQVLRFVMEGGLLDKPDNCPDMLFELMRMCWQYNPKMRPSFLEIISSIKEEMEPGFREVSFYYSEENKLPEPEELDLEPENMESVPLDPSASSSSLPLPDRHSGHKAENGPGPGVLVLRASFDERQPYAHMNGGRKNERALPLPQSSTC
Chain of Vascular endothelial growth factor receptor 2 (Homo sapiens) (P35968 whole entry): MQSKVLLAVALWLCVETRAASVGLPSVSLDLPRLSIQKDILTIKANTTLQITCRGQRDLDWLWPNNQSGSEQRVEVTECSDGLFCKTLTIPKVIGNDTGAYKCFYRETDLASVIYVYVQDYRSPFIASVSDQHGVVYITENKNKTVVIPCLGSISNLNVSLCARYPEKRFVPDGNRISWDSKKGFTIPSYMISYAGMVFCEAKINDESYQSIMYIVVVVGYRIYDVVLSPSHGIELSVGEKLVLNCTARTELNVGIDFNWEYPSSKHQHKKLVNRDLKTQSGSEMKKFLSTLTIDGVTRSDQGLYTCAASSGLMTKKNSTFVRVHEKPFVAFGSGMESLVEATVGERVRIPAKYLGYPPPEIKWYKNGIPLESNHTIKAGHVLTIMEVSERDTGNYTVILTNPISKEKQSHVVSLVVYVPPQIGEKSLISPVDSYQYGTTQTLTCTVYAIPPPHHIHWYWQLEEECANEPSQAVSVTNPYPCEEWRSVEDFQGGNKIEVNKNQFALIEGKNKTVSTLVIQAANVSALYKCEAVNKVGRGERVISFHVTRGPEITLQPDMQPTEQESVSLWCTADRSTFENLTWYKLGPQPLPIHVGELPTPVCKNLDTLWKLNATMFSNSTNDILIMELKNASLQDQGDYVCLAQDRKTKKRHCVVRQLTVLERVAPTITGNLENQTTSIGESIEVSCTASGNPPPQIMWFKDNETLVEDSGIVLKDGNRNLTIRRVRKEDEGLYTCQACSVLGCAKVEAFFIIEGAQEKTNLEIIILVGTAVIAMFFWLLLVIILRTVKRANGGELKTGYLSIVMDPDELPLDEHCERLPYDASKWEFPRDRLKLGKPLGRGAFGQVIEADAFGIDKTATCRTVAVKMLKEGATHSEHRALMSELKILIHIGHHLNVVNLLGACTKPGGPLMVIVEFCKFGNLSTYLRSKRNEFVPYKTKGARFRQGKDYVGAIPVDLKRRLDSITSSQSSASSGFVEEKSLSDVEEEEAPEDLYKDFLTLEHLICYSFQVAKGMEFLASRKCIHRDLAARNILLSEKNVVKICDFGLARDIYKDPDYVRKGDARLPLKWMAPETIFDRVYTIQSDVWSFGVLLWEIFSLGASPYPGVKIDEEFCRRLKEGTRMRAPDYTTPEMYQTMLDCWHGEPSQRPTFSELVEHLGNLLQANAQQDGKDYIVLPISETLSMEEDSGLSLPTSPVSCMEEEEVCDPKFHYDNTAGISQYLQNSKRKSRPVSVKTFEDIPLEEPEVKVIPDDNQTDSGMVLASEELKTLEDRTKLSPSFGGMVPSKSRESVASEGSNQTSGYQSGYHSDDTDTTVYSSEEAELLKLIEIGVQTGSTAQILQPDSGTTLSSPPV
Chain of Tyrosine-protein kinase Fyn (Homo sapiens) (P06241 2-537 limits assumed): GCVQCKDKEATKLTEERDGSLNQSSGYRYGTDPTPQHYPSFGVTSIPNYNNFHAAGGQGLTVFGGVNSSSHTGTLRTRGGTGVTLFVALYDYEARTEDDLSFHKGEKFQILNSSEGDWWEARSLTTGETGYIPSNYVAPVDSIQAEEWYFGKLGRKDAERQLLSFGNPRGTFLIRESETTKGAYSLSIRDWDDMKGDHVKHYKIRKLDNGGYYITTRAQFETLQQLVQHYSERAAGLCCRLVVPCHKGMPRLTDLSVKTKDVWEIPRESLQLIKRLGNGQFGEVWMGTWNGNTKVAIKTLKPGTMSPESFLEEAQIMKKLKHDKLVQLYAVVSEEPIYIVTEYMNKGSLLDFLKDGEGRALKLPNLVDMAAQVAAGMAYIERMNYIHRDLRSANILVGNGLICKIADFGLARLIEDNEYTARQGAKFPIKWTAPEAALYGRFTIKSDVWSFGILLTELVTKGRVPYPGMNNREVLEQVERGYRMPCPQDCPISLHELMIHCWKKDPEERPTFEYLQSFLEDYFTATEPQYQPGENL

For `CS(=O)(=O)CCNCc1nc(-c2ccc3ncnc(Nc4ccc(OCc5cccc(C(F)(F)F)c5)cc4)c3c2)cs1`, the inhibition in assay [1] was determined as 3.35%; in [2], 3.91%; in [3], 5.68%; in [4] it was 4.43%; in assay [5] it was 3.36%; in [6], 1.31%. In addition, the inhibition in [7] is 3.15%; in assay [8], -0.71%; in [9], 1.53%; in assay [10], 1.21%; in assay [11], 2.53%; in assay [12] it was 1.05%. Moreover, the inhibition in assay [13] was 3.96%; in assay [14], 1.09%; in assay [15], 3.08%; in assay [16], -0.8%; in [17], 1.6%; in assay [18], 2.88%. Further, the inhibition is 9.28% in assay [19] and 1.96% in [20].

On to `O=C(Nc1ccc(Oc2ccc3[nH]c(NC(=O)c4ccco4)nc3c2)cc1)Nc1cc(C(F)(F)F)ccc1F`, for which the inhibition in assay [1] is 19.9%; in assay [2], 7.54%; in [3], 47.3%; in assay [4], -8.65%; in assay [5], -5.27%; in assay [6], 1.23%. Further, the inhibition in [7] was 1.66%; in [8], 0.43%; in assay [9], 0.25%; in assay [10] it was -2.86%; in assay [11], 0.22%; in [12], -1.24%. For the same compound, the inhibition in [13] is 0.27%; in assay [14] it was 1.11%; in assay [15], 7.23%; in [16], -3.43%; in assay [17], -2.59%; in assay [20], 30.5%.

Consider `CN1CCN(C(=O)c2ccc(NC(=O)Nc3ccc(N(C)c4ccnc(Nc5ccc(CS(C)(=O)=O)cc5)n4)cc3)cc2)CC1`, for which the inhibition is 8.13% in assay [1]; 3.98% in assay [2]; 22.7% in assay [3]; 3.48% in [4]; 6.42% in assay [5]; 4.81% in assay [6]. Further, the inhibition was 10.6% in [7]; -0.19% in assay [8]; 2.44% in [9]; 6.56% in [10]; 38.7% in assay [11]; 2.49% in assay [12]. Besides, the inhibition in assay [13] was 20.6%; in assay [14], 3.54%; in [15], 49.7%; in assay [16], -1.34%; in assay [17], 26.2%; in assay [18], 21.4%. For the same compound, the values for the inhibition in assay [19] and in assay [20] were 69.2% and 65.6%, respectively.

As for `NS(=O)(=O)c1cccc(Nc2cc(-c3ccc(F)cc3)n[nH]2)c1`, the inhibition in assay [1] is 5.32%; in assay [2], 3.23%; in [3], 7.76%; in assay [4], 0.35%; in assay [5], 1.22%; in [6], 0.86%. Further, the inhibition stood at 1.03% in assay [7]; 1.9% in assay [8]; 2.3% in assay [9]; 1.67% in [10]; 6.64% in [11]; 3.56% in assay [12]. Moreover, the inhibition in assay [13] is 10.4%; in [14], 0.36%; in assay [15], 1.81%; in assay [16] it was -1.55%; in assay [17], 1.11%; in assay [18], 5.37%. Moreover, the figures for the inhibition in assay [19] and in [20] were 15.3% and 34.5%, respectively.

With `Cc1ccc(NC(=O)CC2CC2)cc1-c1ccc(C(=O)NCC2CC2)cc1`, the inhibition in assay [1] was 5.9%; in [2] it was 9%; in assay [3], 10.3%; in assay [4] it was 1.36%; in assay [5], 2.09%; in assay [6], 2.71%. Further, the inhibition in assay [7] amounted to 5.25%; in [8], 2.99%; in assay [9], 3.28%; in [10], 1.08%; in assay [11], 1.47%; in assay [12] it was 1.27%. In addition, the inhibition in [13] was 6.97%; in assay [14], 1.47%; in [15], 5.47%; in assay [16] it was -0.78%; in [17] it was 2.17%; in assay [18], 9.88%. Also, the results for the inhibition in assay [19] and in assay [20] were 12.3% and 3.18%, respectively.

Take `N#Cc1cccc(Nc2nccc(-c3cnn4ncccc34)n2)c1`: the inhibition in [1] is 39.2%; in [2] it was 7.16%; in [3], 35.9%; in assay [4], 8.04%; in assay [5], 38.2%; in assay [6] it was 9.03%. Moreover, the inhibition stood at 40.9% in assay [7]; 3.98% in assay [8]; 10.8% in assay [9]; 2.91% in [10]; 21.1% in assay [11]; 2.54% in assay [12]. Further, the inhibition in assay [13] is 14.9%; in assay [14], 2.15%; in assay [15], 22.1%; in assay [16], 5.73%; in [17] it was 36.2%; in [18], 12.1%. Besides, the inhibition stood at 43.9% in [19] and 78.3% in assay [20].

For the compound `NS(=O)(=O)c1ccc(-c2cc3ccncc3cc2OCc2ccccc2)cc1`, the inhibition is 3.52% in assay [1]; 4.9% in assay [2]; 6.46% in assay [3]; 1.47% in assay [4]; 2.17% in assay [5]; 4.34% in assay [6]. The inhibition stood at 5.38% in assay [7]; 2.36% in assay [8]; 2.61% in assay [9]; 0.77% in [10]; 0.35% in [11]; 3.02% in assay [12]. Moreover, the inhibition in assay [13] is 10%; in assay [14], 1.43%; in assay [15] it was 3.23%; in assay [16], -0.75%; in [17], -1.27%; in assay [18], 4.82%. The inhibition in assay [19] stood at 8.11%; in assay [20], 4.01%.
